The test system of one experiment is CRL-7250. Briefly: Cytotoxic Profiling of Annotated Libraries Using Quantitative High-Throughput Screening (AID 1296008). Further: nearly all actives have a fitted effect of over 60% in size. On max response: on the % scale 0 is the no-effect control and ±100 the full control effect. Particulars: Five cell lines viability, CellTiter-Glo ATP luminescence, 48-72 h; max response: stronger effect = lower value. Put shortly: (§1)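 Compounds were pin-transferred onto cells and incubated 48 or 72 hr at 37 degree Celsius, 95% humidity. CellTiter-Glo was added, plates sat 10 min at room temperature, then ATP-coupled luminescence was imaged as the viability read-out.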

The subject of another experiment is HEK293. The description is as above. The conditions noted are these: Five cell lines viability, CellTiter-Glo ATP luminescence, 48-72 h; max response: stronger effect = lower value. Put shortly:
as §1

The next experiment deals with HaCat. Described as above. The conditions noted are these: Five cell lines viability, CellTiter-Glo ATP luminescence, 48-72 h; max response: stronger effect = lower value. The method, boiled down:
as §1

The test system of experiment [1] is NIH3T3. Described as above. Particulars: Five cell lines viability, CellTiter-Glo ATP luminescence, 48-72 h; max response: stronger effect = lower value. The method, boiled down:
as §1
On the technique in general: Cellular ATP, detected with luciferase, serves as a proxy for viable cell number.

Another experiment deals with MCC-26. Nature of the experiment: qHTS assay to identify novel small-molecules to repurpose for Merkel cell carcinoma treatment (AID 1296009). Further: nearly all actives have a fitted effect of over 60% in size. Particulars: MCC and control cell lines, CellTiter-Glo viability, 72 h; series mostly up to 46 µM. Put shortly:
(§2)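 Cells exposed to NPC (8-point) and MIPE (11-point) compound dilutions for 72 hr at 37 degree celsius; viability read by CellTiter-Glo luminescence, normalized to no-cell and DMSO in-plate controls.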
Background: Quantitative high-throughput screening tests each substance at several concentrations.

The test system of the next experiment is MKL-1. The experiment is described as above. Particulars: MCC and control cell lines, CellTiter-Glo viability, 72 h; series mostly up to 46 µM. Put shortly:
as §2

The test system of the next experiment is WaGa. The experiment is described as above. Particulars: MCC and control cell lines, CellTiter-Glo viability, 72 h; series mostly up to 46 µM. Put shortly:
as §2

Another experiment deals with CAOV3. Nature of the experiment: Primary qHTS to identify gynecologic anti-cancer compounds using libraries of approved drugs and bioactive compounds (AID 1345084). Further: nearly all actives have a fitted effect of over 55% in size. Particulars: Gynecologic cancer cell panel viability, ATPlite luminescence, 48 h; series mostly up to 57.5 µM. The method, boiled down: (§3)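 Cell viability after 48 h drug treatment, ATPlite luminescence readout; five doses.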

For a further experiment, the system named is Es-2. The description is as above. Particulars: Gynecologic cancer cell panel viability, ATPlite luminescence, 48 h; series mostly up to 57.5 µM. Put shortly:
as §3

The subject of another experiment is HeLa. Described as above. The conditions noted are these: Gynecologic cancer cell panel viability, ATPlite luminescence, 48 h; series mostly up to 57.5 µM. Put shortly:
as §3

The subject of a further experiment is W2. Briefly: qHTS profiling for inhibitors of Plasmodium falciparum proliferation (AID 504749). Further: nearly all actives have a fitted effect of over 60% in size. The conditions noted are these: P. falciparum in erythrocytes, SYBR Green DNA, 72 h; series mostly up to 28.7 µM. Put shortly:
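P. falciparum-infected erythrocytes (0.3% parasitemia, 2.5% hematocrit final) were exposed to compounds for 72 h at 37 C in 5% CO2, then lysed with SYBR Green buffer overnight at room temperature; parasite DNA fluorescence was normalized to artemisinin and DMSO controls.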

A further experiment relates to KB-3-1. Briefly: Cytotoxic Profiling of Annotated Libraries Using Quantitative High-Throughput Screening (AID 1296008). Further: nearly all actives have a fitted effect of over 60% in size. On max response: on the % scale 0 is the no-effect control and ±100 the full control effect. The conditions noted are these: Five cell lines viability, CellTiter-Glo ATP luminescence, 48-72 h; max response: stronger effect = lower value. The method, boiled down: as §1
Another experiment deals with MCC-13. Nature of the experiment: qHTS assay to identify novel small-molecules to repurpose for Merkel cell carcinoma treatment (AID 1296009). Further: nearly all actives have a fitted effect of over 60% in size. Particulars: MCC and control cell lines, CellTiter-Glo viability, 72 h; series mostly up to 46 µM. The method, boiled down:
as §2

A further experiment relates to MKL-2. The experiment is described as above. Particulars: MCC and control cell lines, CellTiter-Glo viability, 72 h; series mostly up to 46 µM. Put shortly: as §2
For a further experiment, the system named is UISO. The experiment is described as above. The conditions noted are these: MCC and control cell lines, CellTiter-Glo viability, 72 h; series mostly up to 46 µM. The method, boiled down:
as §2

Another experiment has as its system C33A. Briefly: Primary qHTS to identify gynecologic anti-cancer compounds using libraries of approved drugs and bioactive compounds (AID 1345084). Further: nearly all actives have a fitted effect of over 55% in size. The conditions noted are these: Gynecologic cancer cell panel viability, ATPlite luminescence, 48 h; series mostly up to 57.5 µM. The method, boiled down: as §3
The next experiment has as its system CASKI. Described as above. The conditions noted are these: Gynecologic cancer cell panel viability, ATPlite luminescence, 48 h; series mostly up to 57.5 µM. The method, boiled down: as §3
Experiment [2] relates to NIH3T3. Briefly: qHTS assay to identify novel small-molecules to repurpose for Merkel cell carcinoma treatment (AID 1296009). Further: nearly all actives have a fitted effect of over 60% in size. The conditions noted are these: MCC and control cell lines, CellTiter-Glo viability, 72 h; at 44.8 µM (top of the series). The method, boiled down:
as §2

Another experiment deals with HEK293T. The description is as above. Particulars: MCC and control cell lines, CellTiter-Glo viability, 72 h; at 44.8 µM (top of the series) unless noted. Put shortly:
as §2

Inconclusive results are not listed. A number with no mark means an inactive call. Active and inactive are the calls of the source. The call rests on the fitted dose curve; in most records, active means well fitted curve in the direction sought with a large enough effect; inconclusive means small, poorly fitted or top-dose-only effect, or another doubt; inactive means no such curve, though single readings can be large; an effect the other way counts as inactive or inconclusive.
Potency means the concentration at half of the fitted maximal effect.

For `Nc1nc(Cl)nc2c1ncn2[C@@H]1O[C@H](CO)[C@@H](O)[C@@H]1F`, the Potency in the experiment on CRL-7250 is 0.596 µM (active); in the experiment with HEK293, 1.5 µM (active); with HaCat, 1.06 µM (active); in the experiment with NIH3T3 [1], 1.19 µM (active); in the experiment with MCC-26, 3.76 µM (active); in the experiment on MKL-1, 0.119 µM (active). Also, the Potency in the experiment on WaGa is 0.0944 µM (active); in the experiment with CAOV3, 1.12 µM (active); in the experiment with Es-2, 0.316 µM (active). For the same compound, in the experiment with HeLa, the Potency result is “inactive”.

`CC(=O)Oc1ccc(C)cc1`: the Potency result in the experiment with W2, with MCC-13, in the experiment with MCC-26, with MKL-1, in the experiment with MKL-2 and in the experiment with UISO was “inactive” in each case. In addition, the Potency entry in the experiment on WaGa, in the experiment with C33A, with CAOV3, with CASKI, in the experiment on Es-2 and with HeLa was “inactive” in each case. In addition, the max response in the experiment with CRL-7250 was -8.74%; with HEK293 it was -1.12%; in the experiment on KB-3-1 it was 5.93%; with NIH3T3 [1] it was 2.4%.

Take `CN1CCC(OC(c2ccccc2)c2ccccc2)CC1`: the Potency in the experiment on W2 was 3.22 µM (active). Also, the compound was classed as inactive in the experiment on CRL-7250, in the experiment with NIH3T3 [1] and in the experiment on NIH3T3 [2]. The max response in the experiment on HEK293 is -17.7%; in the experiment on KB-3-1, -12.2%. Moreover, the Potency entry in the experiment on MCC-13, in the experiment with MCC-26, in the experiment with MKL-1, in the experiment on MKL-2, in the experiment on UISO and in the experiment on WaGa was “inactive” throughout. Besides, the Potency result in the experiment on C33A, with CAOV3, in the experiment on CASKI, in the experiment on Es-2 and in the experiment on HeLa was “inactive” each time.

Consider `CC1(C)OC[C@@H]2O[C@@]3(C(=O)O)OC(C)(C)O[C@H]3[C@@H]2O1`, for which the max response was -27.6% with CRL-7250, -15.5% with KB-3-1 and -5.58% with NIH3T3 [1]. Further, the call in the experiment on HEK293 and with HEK293T was inactive. The Potency entry in the experiment on MCC-13, in the experiment with MCC-26, in the experiment on MKL-1, in the experiment with MKL-2, in the experiment on UISO and in the experiment with WaGa was “inactive” throughout. Further, the Potency entry with C33A, in the experiment with CASKI, with Es-2 and with HeLa was “inactive” throughout.

Turning to `CN1CCc2cccc3c2[C@H]1Cc1ccc(O)c(O)c1-3`, the Potency in the experiment with W2 is 3.01 µM (active); in the experiment on HEK293 it was 23.7 µM (active); with MKL-1, 1.33 µM (active); in the experiment on MKL-2, 0.841 µM (active); in the experiment on WaGa, 11.9 µM (active). For the same compound, the results for the max response in the experiment with CRL-7250 and in the experiment with KB-3-1 were -21.4% and 10.6%, respectively. Besides, the Potency entry with MCC-26 and in the experiment with CASKI was “inactive” each time.

For the compound `CCCCCCCC/C=C\CCCCCCCCN`, the Potency result with W2, with MCC-13, with MCC-26, in the experiment with MKL-1, in the experiment with MKL-2 and in the experiment on UISO was “inactive” in each case. Further, the Potency entry with WaGa, in the experiment with C33A, in the experiment on CAOV3, in the experiment on CASKI, with Es-2 and in the experiment with HeLa was “inactive” each time. The outcome in the experiment on CRL-7250 was inactive. For the same compound, the max response was -3.13% with HEK293, -6.06% in the experiment with KB-3-1 and -3% in the experiment with NIH3T3 [1].

As for `CCCCCN=C(N)N/N=C/c1c[nH]c2ccc(OC)cc12`, the Potency in the experiment with W2 is 1.51 µM (active); with CRL-7250, 18.8 µM (active); with HEK293 it was 8.41 µM (active); in the experiment on MCC-26 it was 23.7 µM (active); with UISO, 11.9 µM (active). Moreover, in the experiment with KB-3-1, the max response was 1.55%. Besides, the Potency entry in the experiment on MKL-1, in the experiment on MKL-2 and in the experiment on WaGa was “inactive” throughout.

In the case of `C#C[C@]1(O)CC[C@H]2[C@@H]3CCC4=CC(=O)CC[C@@H]4[C@H]3CC[C@@]21CC`, the max response in the experiment with CRL-7250 is -4.9%; in the experiment on HEK293, -17.9%; with KB-3-1, -1.4%; in the experiment with NIH3T3 [1], -3.66%. Moreover, the Potency result in the experiment with MCC-13, in the experiment with MCC-26, in the experiment with MKL-1, in the experiment on MKL-2, in the experiment with UISO and in the experiment with WaGa was “inactive” each time. The Potency result with C33A, with CASKI and with Es-2 was “inactive” in each case. Besides, the Potency in the experiment with HeLa was 3.55 µM (active).

As for `CC[C@]12CCCN3CCc4c(n(c5ccccc45)C(=O)C1)[C@@H]32`, the max response in the experiment on CRL-7250 is 2.69%; with HaCat, -22.7%. Besides, in the experiment on HEK293, the Potency was 7.5 µM (active). The Potency result with C33A and in the experiment on Es-2 was “inactive” in each case.

For `COc1ccc2c(c1)c1c3n2CCN(C)C3=NCC1`, the Potency entry in the experiment on W2, in the experiment on MCC-13, with MCC-26, with MKL-1, in the experiment with MKL-2 and with UISO was “inactive” in each case. The Potency result in the experiment on WaGa, in the experiment on C33A, in the experiment on CAOV3, in the experiment with CASKI, in the experiment with Es-2 and in the experiment on HeLa was “inactive” each time. In addition, in the experiment on CRL-7250, the call was inactive. Moreover, the figures for the max response in the experiment on HEK293, in the experiment on KB-3-1 and with NIH3T3 [1] were 3.32%, 0.417% and 0.478%, respectively.

With `Cc1ccc2c(Br)cc(Br)c(O)c2n1`, the Potency with CRL-7250 was 21.1 µM (active); with HEK293 it was 8.41 µM (active); in the experiment on MCC-13, 16.8 µM (active); with MKL-2, 5.96 µM (active); with WaGa, 9.44 µM (active); in the experiment on C33A it was 20 µM (active). The max response with KB-3-1 was 8.29%. The Potency entry with HeLa was “inactive”.

`CCN(CC)CCOc1ccc2c(c1)C(=O)c1cc(OCCN(CC)CC)ccc1-2`: the Potency with W2 is 13.5 µM (active); with CRL-7250, 23.7 µM (active); in the experiment on HEK293 it was 7.5 µM (active); in the experiment on MKL-1, 13.3 µM (active); in the experiment with MKL-2, 2.37 µM (active); in the experiment on WaGa, 15 µM (active). Besides, in the experiment on C33A, the Potency is 17.8 µM (active). In the experiment on KB-3-1, the max response was 41.3%. Further, the Potency result in the experiment on MCC-26 and in the experiment on HeLa was “inactive” in each case.
